Inhibition data for 14 compounds are collected here from ChEMBL document CHEMBL1157539, “Thousands of chemical starting points for antimalarial lead identification” (Nature, 2010).

In this test the test system is Plasmodium falciparum. Kind of test: GSK_TCMDC: Inhibition of Plasmodium falciparum Dd2 in whole red blood cells, using parasite LDH activity as an index of growth. Test compounds present at 2uM. It counts as functional.
`O=C(/C=C/c1ccc(Cl)c(Cl)c1)NC1CCC(CN2CCC(c3c[nH]c4ccccc34)CC2)CC1` (centres undefined) showed an Inhibition of 85%.

The compound `C=CCOc1ccccc1CNCC(O)c1cccc(C(F)(F)F)c1` (centres undefined) returned an Inhibition of 98%.

Consider `Oc1ccccc1CN1CCC(CCOC(c2ccccc2)c2ccc(Cl)cc2)CC1` (centres undefined), for which the Inhibition is reported as 99%.

Compound `CC(=O)Nc1ccc(OCCN(CC(C)(C)C)c2ccc(C#N)c(C(F)(F)F)c2)c(Cl)c1` displayed an Inhibition of 93%.

Compound `CC[C@H]1C[N+]2([O-])CC[C@@H]1C[C@H]2[C@H](O)c1cc(-c2ccccc2)nc2ccc(OC)cc12` registered an Inhibition of 97%.

Turning to `O=C(Nc1ccc(CN2CCC(c3c[nH]c4ccc(O)cc34)CC2)cc1)c1ccc(-c2ccccc2)cc1`, the Inhibition is on record as 100%.

In turn, `Cc1ccc(CC(C)NCC(O)c2cccc(C(F)(F)F)c2)c(C)c1.Cl` (centres undefined) registered an Inhibition of 99%.

For `CCCc1cc(O)c2c3c(c(=O)oc2c1)CN(C)CC3`, the Inhibition turned out to be 50%.

For the compound `CC[C@H]1CN2CC[C@@H]1C[C@H]2[C@H](O)c1cc(-c2ccc(Cl)c(Cl)c2)nc2ccc(O)cc12`, the Inhibition is recorded as 99%.

On to `CCCCCc1cc(O)c2c(c1)OC(C)(C)CC2C1=CCN(Cc2cccnc2)CC1.Cl.O` (centres undefined), for which the Inhibition is on record as 97%.

Turning to `CN1CC=C(c2c[nH]c3ccc(OCc4ccccc4)cc23)CC1`, the Inhibition is given as 97%.

Compound `CC[C@H]1CN2CC[C@H]1C[C@H]2[C@H](O)c1cc(-c2ccccc2F)nc2ccc(OC)cc12.Cl` registered an Inhibition of 98%.

`Cc1[nH]c2cc(F)ccc2c1C1=CCN(CCCCC2(C)C(=O)Nc3c(F)cccc32)CC1` (centres undefined) had an Inhibition of 89%.

`CC[C@H]1CN2CC[C@H]1C[C@H]2[C@H](OC(=O)c1ccccc1)c1cc(C#N)nc2ccc(OC)cc12` yielded an Inhibition of 49%.

A word on the Inhibition: it is the drop in the measured response relative to a control, in per cent. A high value points to a strong effect.
